The values that follow come from PubChem BioAssay (NCATS).

Each structure is given as a SMILES string. Entries with a potency or affinity are not part of this list. Calls of active or inactive are those of the source. How the calls were made is not given here. Starred links: 1 amine or outer side, 2 acyl side, 3 side chain; linkers in the order of their positions; H or OH if unused. Positions of bridges follow the written chain, without caps; N, C: chain ends. Non-standard residues stand in square brackets, D forms with d. Residues, ends and D or L forms follow the SMILES beside them. ξ: configuration not given here. *: point of attachment. ΔAla(3-NHCONH2) = NC(=O)NC=C(N)C(=O)O; X1 = NC1=NCCC(C(N[*:1])C(=O)[*:2])N1; ξβ3hOrn = NCCCC(N)CC(=O)*; Dap = NC[CH](N)C(=O)O
Further: 0% is about no effect.

The conditions of this assay: Ebola virus entry assay, green fluorescence channel.
As for `NC(=O)N1c2ccccc2CC(=O)c2ccccc21`, the efficacy was -11.2% (inactive).
Under `O=C(CCCN1CCC(O)(c2ccc(Cl)cc2)CC1)c1ccc(F)cc1` stands 61.7% (inactive); under `O=C(O)P(=O)(O)O`, -12.5% (inactive).
Under `C[C@H]1[C@H](NC(=O)/C(=N/OC(C)(C)C(=O)O)c2csc(N)n2)C(=O)N1S(=O)(=O)O` (stereo in doubt) stands 16.2% (inactive); under `CCCCc1nc(Cl)c(CO)n1Cc1ccc(-c2ccccc2-c2nn[nH]n2)cc1`, -25.2% (inactive).
Under `Cc1cn[nH]c1` stands -9.66% (inactive).
`CC(C)NCC(O)COc1cccc2[nH]ccc12` (stereo not given): the efficacy was -19.5% (inactive).
Under `CC(C(=O)O)c1cccc(C(=O)c2ccccc2)c1` (stereo not given) stands 11.5% (inactive); under `CC(C)c1nc(CN(C)C(=O)N[C@H](C(=O)N[C@@H](Cc2ccccc2)C[C@H](O)[C@H](Cc2ccccc2)NC(=O)OCc2cncs2)C(C)C)cs1`, 31.8% (inactive); under `CC1=C(C(=O)O)N2C(=O)[C@@H](NC(=O)[C@H](N)c3ccc(O)cc3)[C@H]2SC1`, -8.88% (inactive).
The same measure for `O=C1CCc2ccc(OCCCCN3CCN(c4cccc(Cl)c4Cl)CC3)cc2N1`: -27% (inactive); for `CC(S)C(=O)NCC(=O)O` (stereo not given): -25.6% (inactive); for `CCCN(CCC)CCc1cccc2c1CC(=O)N2`: 29.5% (inactive).
Under `NCC(CC(=O)O)c1ccc(Cl)cc1` (stereo not given) stands -35.7% (inactive); under `Cc1ccccc1C(=O)Nc1ccc(C(=O)N2CCCC(O)c3cc(Cl)ccc32)c(C)c1` (stereo not given), 54.1% (inactive).
On to `NC(=O)OCC(COC(N)=O)c1ccccc1`, for which the efficacy was -25.6% (inactive).
The same measure for `O=C1C(=O)c2ccccc2C(O)=C1C1CCC(c2ccc(Cl)cc2)CC1` (stereo not given): 18.6% (inactive); for `Cc1[nH]cnc1CN1CCc2c(c3ccccc3n2C)C1=O`: -10.6% (inactive).
Under `COc1ccccc1OCCNCC(O)COc1cccc2[nH]c3ccccc3c12` (stereo not given) stands 67.7% (inactive); under `NC(=O)c1cn(Cc2c(F)cccc2F)nn1`, -11.2% (inactive); under `NCCCC(O)(P(=O)(O)O)P(=O)(O)O`, 11.2% (inactive).
Take `CN(CCOc1ccc(CC2SC(=O)NC2=O)cc1)c1ccccn1` (stereo not given): the efficacy was -12.2% (inactive).
On to `N[C@@H]1CONC1=O`, for which the efficacy is -13.4% (inactive).
Under `CCCC(CCC)C(=O)O` stands -11.7% (inactive); under `CC(C)CC(N(C)C)C1(c2ccc(Cl)cc2)CCC1` (stereo not given), -28.7% (inactive); under `NCCCC(N)CC(=O)NCC1NC(=O)C(CO)NC(=O)C(N)CNC(=O)C(C2CCN=C(N)N2)NC(=O)C(=CNC(N)=O)NC1=O` (stereo not drawn) (H-[Dap]S[Dap](ξβ3hOrn)[ΔAla(3-NHCONH2)][X1]; lactam 1-C; configuration not given here), 13% (inactive).
Under `C[C@]12CC[C@H]3[C@@H](CCC4=CC(=O)CC[C@@H]43)[C@@H]1CC[C@@H]2OC(=O)CCc1ccccc1` stands -39.3% (inactive); under `CCOC(=O)[C@H](CCc1ccccc1)N[C@@H](C)C(=O)N1[C@H](C(=O)O)C[C@@H]2CCC[C@@H]21`, -29.2% (inactive).
The same measure for `CC[C@@H](CO)NC(=O)[C@@H]1C=C2c3cccc4c3c(cn4C)C[C@H]2N(C)C1`: 9.51% (inactive).
Turning to `COc1ccc(OC)c(C(O)CNC(=O)CN)c1` (stereo not given), the efficacy is 13.6% (inactive).
The same measure for `O=C(O)CCCc1ccccc1`: -16.1% (inactive); for `NS(=O)(=O)c1cc2c(cc1Cl)NC=NS2(=O)=O`: -8.1% (inactive); for `CC1=NS(=O)(=O)c2cc(Cl)ccc2N1`: -18.7% (inactive).
Under `O=c1[nH]cc(F)c(=O)[nH]1` stands 26.1% (inactive); under `C[C@@H](O)[C@H]1C(=O)N2C(C(=O)O)=C(S[C@@H]3CN[C@H](C(=O)N(C)C)C3)[C@H](C)[C@H]12`, 17.9% (inactive); under `O=C1CCC(N2C(=O)c3ccccc3C2=O)C(=O)N1` (stereo not given), -16.4% (inactive).
Under `CC(C)(C(=O)O)c1ccc(C(O)CCCN2CCC(C(O)(c3ccccc3)c3ccccc3)CC2)cc1` (stereo not given) stands -13% (inactive); under `CNCCC(Oc1ccc(C(F)(F)F)cc1)c1ccccc1` (stereo not given), -180% (inactive).
Take `CCOC(=O)c1ncn2c1CN(C)C(=O)c1cc(F)ccc1-2`: the efficacy is -22.5% (inactive).
The same measure for `CCN(CC)C(=S)SSC(=S)N(CC)CC`: -47.8% (inactive).
